# Values without a mark were called inactive. Inconclusive results are not listed. A call without a number means that no potency is given here. Calls of active or inactive are those of the source. Unless noted, calls come from the whole dose curve; as a rule, active = well fitted curve in the direction sought with a large enough effect; inconclusive = small, poorly fitted or top-dose-only effect, or another doubt; inactive = no such curve, though single readings can be large; an effect the other way counts as inactive or inconclusive.
# Assays:
# [1] = biological target: Rap guanine nucleotide exchange factor 3 (Homo sapiens) (UniProt O95398); test: Confirmatory qHTS for antagonist of cAMP-regulated guanine nucleotide exchange factor 3 (EPAC1) (AID 1645880); conditions: EPAC1 Rap1B-BODIPY-GDP exchange, fluorescence; activity, negative = inhibition: at 115 µM (top of the series); note: nearly all actives have a fitted effect of over 55% in size; note: potency is the fitted concentration of half-maximal effect
# Rap guanine nucleotide exchange factor 3 (Homo sapiens), sequence (O95398 whole entry, looked up): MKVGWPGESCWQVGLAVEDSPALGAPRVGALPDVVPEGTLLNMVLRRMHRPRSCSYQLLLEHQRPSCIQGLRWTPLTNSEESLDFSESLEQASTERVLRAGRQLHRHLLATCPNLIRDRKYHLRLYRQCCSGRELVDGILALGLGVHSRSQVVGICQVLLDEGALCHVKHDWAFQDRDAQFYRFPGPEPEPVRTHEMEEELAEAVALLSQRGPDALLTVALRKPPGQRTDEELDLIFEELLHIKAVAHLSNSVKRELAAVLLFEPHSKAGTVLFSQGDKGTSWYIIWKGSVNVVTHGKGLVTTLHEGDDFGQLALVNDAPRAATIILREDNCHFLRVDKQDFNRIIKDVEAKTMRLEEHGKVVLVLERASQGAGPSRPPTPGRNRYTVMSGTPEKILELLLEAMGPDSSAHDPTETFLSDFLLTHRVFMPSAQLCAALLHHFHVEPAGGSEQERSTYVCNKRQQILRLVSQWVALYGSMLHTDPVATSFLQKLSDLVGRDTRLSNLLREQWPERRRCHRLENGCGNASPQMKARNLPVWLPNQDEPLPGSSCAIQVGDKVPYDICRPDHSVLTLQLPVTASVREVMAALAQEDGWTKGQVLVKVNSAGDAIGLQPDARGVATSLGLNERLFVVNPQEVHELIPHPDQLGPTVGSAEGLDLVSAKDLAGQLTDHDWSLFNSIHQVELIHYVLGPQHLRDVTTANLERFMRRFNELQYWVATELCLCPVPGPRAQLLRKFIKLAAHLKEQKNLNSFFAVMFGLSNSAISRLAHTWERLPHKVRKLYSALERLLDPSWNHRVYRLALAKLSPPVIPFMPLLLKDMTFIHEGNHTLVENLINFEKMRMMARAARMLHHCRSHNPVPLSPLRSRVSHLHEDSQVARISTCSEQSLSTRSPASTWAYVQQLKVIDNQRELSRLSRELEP
# Procedure, shortened: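 Released BODIPY-GDP fluoresces less than Rap1-bound BODIPY-GDP; the signal is followed at 480/540 nm at 5-min intervals over 30 min, after 5 min at room temperature. Reactions contain 100 nM EPAC1, 250 nM RAP1B-BODIPY-GDP and 50 uM GDP; results are normalized to ATA and DMSO.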
# [2] = biological target: Rap guanine nucleotide exchange factor 4 (Homo sapiens) (UniProt Q8WZA2); test: Confirmatory qHTS for antagonist of cAMP-regulated guanine nucleotide exchange factor 4 (EPAC2) (AID 1645885); note: nearly all actives have a fitted effect of over 25% in size; note: potency is the fitted concentration of half-maximal effect
# Rap guanine nucleotide exchange factor 4 (Homo sapiens), sequence (Q8WZA2 whole entry, looked up): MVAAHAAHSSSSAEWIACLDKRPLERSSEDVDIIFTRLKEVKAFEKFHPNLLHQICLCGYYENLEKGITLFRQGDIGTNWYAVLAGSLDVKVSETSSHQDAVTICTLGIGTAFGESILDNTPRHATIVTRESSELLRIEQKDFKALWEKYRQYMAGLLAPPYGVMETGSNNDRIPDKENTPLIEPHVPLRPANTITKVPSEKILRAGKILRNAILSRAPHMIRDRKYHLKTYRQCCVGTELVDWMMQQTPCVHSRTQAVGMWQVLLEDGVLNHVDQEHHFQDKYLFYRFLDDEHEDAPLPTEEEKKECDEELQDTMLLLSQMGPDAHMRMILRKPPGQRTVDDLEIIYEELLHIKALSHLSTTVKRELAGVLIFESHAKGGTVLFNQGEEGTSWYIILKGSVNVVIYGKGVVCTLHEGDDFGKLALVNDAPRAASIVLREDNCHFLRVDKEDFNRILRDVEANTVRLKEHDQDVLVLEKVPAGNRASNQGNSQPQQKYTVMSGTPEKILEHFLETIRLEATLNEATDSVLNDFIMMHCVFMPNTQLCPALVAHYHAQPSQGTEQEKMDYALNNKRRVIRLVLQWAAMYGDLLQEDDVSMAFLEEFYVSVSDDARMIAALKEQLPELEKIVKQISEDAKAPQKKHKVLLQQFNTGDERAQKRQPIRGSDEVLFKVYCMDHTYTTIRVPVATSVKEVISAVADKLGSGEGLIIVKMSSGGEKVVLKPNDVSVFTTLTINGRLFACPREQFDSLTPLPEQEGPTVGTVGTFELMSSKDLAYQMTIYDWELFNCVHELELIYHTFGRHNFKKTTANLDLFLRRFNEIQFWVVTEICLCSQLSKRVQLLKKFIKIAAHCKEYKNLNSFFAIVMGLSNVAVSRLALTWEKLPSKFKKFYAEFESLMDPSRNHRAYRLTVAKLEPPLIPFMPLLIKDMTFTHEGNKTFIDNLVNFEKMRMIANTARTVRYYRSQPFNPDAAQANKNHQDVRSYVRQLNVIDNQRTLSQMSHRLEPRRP
# [3] = biological target: Rap guanine nucleotide exchange factor 3 (Homo sapiens) (UniProt O95398); test: Counterscreen qHTS for antagonist of cAMP-regulated guanine nucleotide exchange factor 3 (EPAC1) (AID 1645888)
# Procedure, shortened: (§1)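 Measured: fluorescence of BODIPY-GDP bound to Rap1B, which falls as exchange proceeds. Conditions include 50 uM competing GDP, 5 and 30 min reads, and a later cAMP challenge for antagonist detection.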
# [4] = biological target: Rap guanine nucleotide exchange factor 4 (Homo sapiens) (UniProt Q8WZA2); test: Confirmatory qHTS for agonist of cAMP-regulated guanine nucleotide exchange factor 4 (EPAC2) (AID 1645884);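 note: nucleotide exchange releases bodipy-GDP from Rap1 and this lowers its fluorescence; nearly all actives have a fitted effect of over 65% in size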; note: potency is the fitted concentration of half-maximal effect
# [5] = biological target: Rap guanine nucleotide exchange factor 3 (Homo sapiens) (UniProt O95398); test: Counterscreen qHTS for agonist of cAMP-regulated guanine nucleotide exchange factor 3 (EPAC1) (AID 1645889); note: nearly all actives have a fitted effect of over 40% in size; note: potency is the fitted concentration of half-maximal effect
# Procedure, shortened: as §1
# [6] = biological target: Tumor susceptibility gene 101 protein (Homo sapiens) (UniProt Q99816); test: qHTS Assay for Iinhibitors of HIV-1 Budding by Blocking the Interaction of PTAP/TSG101: Hit Validation (AID 651600); note: nearly all actives have a fitted effect of over 70% in size; note: potency is the fitted concentration of half-maximal effect
# Tumor susceptibility gene 101 protein (Homo sapiens), sequence (Q99816 whole entry, looked up, the tested form may be a part): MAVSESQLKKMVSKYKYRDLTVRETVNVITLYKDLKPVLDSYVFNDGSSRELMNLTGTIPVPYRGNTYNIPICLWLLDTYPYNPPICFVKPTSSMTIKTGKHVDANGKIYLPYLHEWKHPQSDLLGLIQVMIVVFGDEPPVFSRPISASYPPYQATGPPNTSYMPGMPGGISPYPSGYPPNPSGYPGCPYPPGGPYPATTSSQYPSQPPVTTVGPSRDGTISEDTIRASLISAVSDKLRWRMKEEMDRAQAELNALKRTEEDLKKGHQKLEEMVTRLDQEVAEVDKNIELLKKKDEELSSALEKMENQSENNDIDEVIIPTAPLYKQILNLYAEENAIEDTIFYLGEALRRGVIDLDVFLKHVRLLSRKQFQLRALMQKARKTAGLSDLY
# Procedure, shortened: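 Displacement of a FITC-labeled PTAP-motif peptide (50 nM) from the Tsg101 binding domain (10 uM) was monitored by fluorescence polarization after a 20 min room-temperature incubation.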
# [7] = biological target: Lysosomal acid glucosylceramidase (Homo sapiens) (UniProt P04062); test: Glucocerebrosidase-p2 (AID 348; in the data active = potency below about 10 µM; note: potency is the fitted concentration of half-maximal effect); conditions: purified GBA, blue fluorogenic substrate, 40 min
# Lysosomal acid glucosylceramidase (Homo sapiens), sequence (P04062 whole entry, looked up): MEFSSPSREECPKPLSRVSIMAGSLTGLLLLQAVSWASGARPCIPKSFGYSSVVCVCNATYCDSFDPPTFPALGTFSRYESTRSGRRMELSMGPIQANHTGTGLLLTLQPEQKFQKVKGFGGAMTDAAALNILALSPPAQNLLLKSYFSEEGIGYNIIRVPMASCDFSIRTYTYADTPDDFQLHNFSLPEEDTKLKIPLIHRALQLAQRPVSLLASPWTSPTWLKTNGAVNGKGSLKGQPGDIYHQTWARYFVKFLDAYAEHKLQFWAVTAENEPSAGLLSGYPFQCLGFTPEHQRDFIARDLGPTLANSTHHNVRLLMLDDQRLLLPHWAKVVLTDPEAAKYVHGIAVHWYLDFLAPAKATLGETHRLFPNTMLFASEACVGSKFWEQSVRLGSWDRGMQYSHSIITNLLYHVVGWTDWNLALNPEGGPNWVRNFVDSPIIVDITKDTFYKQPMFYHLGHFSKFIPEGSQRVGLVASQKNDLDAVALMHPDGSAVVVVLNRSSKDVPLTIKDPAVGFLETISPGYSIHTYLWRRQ
# Procedure, shortened: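 Normal human glucocerebrosidase (0.2 nM) with blue fluorogenic substrate (80 uM final) in citrate/phosphate pH 5.9 with 10mM sodium taurocholate, 0.01% tween-20; 40 min RT, NaOH/glycine stop; fluorescence Ex 365/Em 440; AC50 from a titration from 0.6 nM upwards.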
# [8] = AP1 Signaling Pathway (AID 357; active = well fitted curve in either direction with a large enough effect, not every such curve was filed as active;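 note: ME-180 reporter cells stimulated with EGF at its EC50 level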); conditions: ME-180 AP-1-bla reporter, EGF-induced, beta-lactamase ratio, 5 h; at 7.69 µM (top of the series) unless noted
# Procedure, shortened: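 AP-1-bla ME-180 cells, Opti-MEM + 0.5% dialyzed FBS, plated overnight 37 °C. Cpd titration + EC50 EGF, 5 h 37 °C. CCF4 2.5 h RT; ex 405, em 460/530 ratio → %activity, AC50.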
# [9] = biological target: Cytochrome P450 1A2 (Homo sapiens) (UniProt P05177); test: p450-cyp1a2 (AID 410; calls by dose curve; note: potency is the fitted concentration of half-maximal effect)
# Procedure, shortened: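 Luminescent demethylation readout: Luciferin-ME (100uM, equal to Km) turned over by 20nM CYP1A2 for 60 min at room temperature after NADPH regeneration addition, following 10 min compound preincubation. Normalization used 57 uM furafylline as full inhibition.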
# [10] = NFAT Signaling Pathway (AID 444; active = well fitted curve in either direction with a large enough effect, not every such curve was filed as active;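 note: carbachol stimulus at about its EC50 of 1 µM final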); conditions: Jurkat NFAT-bla M1, carbachol, beta-lactamase ratio, 5 h; at 7.69 µM (top of the series) unless noted
# Procedure, shortened: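 Jurkat cells carrying an NFAT-driven β-lactamase reporter and co-transfected muscarinic M1 receptor were treated with compound plus carbachol (1 uM final, an EC50 level) for 5 h at 37 °C. CCF4 loading followed for 1 h at RT; 460/530 nm ratio gave %activity.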
# [11] = Stat Signaling Pathway (AID 446; active = well fitted curve in either direction with a large enough effect, not every such curve was filed as active;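 note: ME-180 cervical cancer cells given 40 pM IL-6 alongside compound; SIE-controlled beta-lactamase reporter measured as 460/530 nm FRET emission ratio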)
# Procedure, shortened: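 Emission at 460 and 530 nm (excitation 405 nm) reports SIE-controlled beta-lactamase in ME-180 cells. Cells received compound with 40 pM IL-6 for 5 hrs at 37 C; data scaled between 300 pM IL-6 and 125 nM JAK-inhibitor controls.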
# [12] = biological target: Glucocorticoid receptor (Homo sapiens) (UniProt P04150); test: GR-EFC Redistribution (AID 451; calls by dose curve; note: potency is the fitted concentration of half-maximal effect); conditions: CHO-K1 GR-EFC translocation, beta-gal luminescence, 2 h
# Glucocorticoid receptor (Homo sapiens), sequence (P04150 whole entry, looked up, the tested form may be a part): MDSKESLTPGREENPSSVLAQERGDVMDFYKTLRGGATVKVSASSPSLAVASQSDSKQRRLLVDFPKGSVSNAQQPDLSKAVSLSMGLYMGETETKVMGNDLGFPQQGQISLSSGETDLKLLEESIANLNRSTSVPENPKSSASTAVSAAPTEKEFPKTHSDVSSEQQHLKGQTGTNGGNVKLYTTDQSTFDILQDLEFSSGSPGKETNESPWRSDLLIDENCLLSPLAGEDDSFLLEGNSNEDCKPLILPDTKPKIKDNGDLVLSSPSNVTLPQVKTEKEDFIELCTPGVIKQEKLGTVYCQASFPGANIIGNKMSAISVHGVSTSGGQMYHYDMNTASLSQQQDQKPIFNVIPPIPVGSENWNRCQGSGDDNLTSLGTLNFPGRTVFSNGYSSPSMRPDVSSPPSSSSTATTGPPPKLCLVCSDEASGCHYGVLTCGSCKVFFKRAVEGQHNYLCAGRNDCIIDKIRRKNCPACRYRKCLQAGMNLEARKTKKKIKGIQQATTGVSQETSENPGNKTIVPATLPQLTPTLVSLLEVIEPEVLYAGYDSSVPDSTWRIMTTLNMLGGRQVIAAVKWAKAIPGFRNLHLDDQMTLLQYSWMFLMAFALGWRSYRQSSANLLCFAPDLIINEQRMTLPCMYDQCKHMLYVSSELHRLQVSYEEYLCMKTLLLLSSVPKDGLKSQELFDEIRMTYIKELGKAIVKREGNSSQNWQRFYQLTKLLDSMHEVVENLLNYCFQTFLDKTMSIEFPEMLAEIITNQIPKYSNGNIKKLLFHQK
# Procedure, shortened: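 CHO-K1 cells stably expressing nuclear-localized β-gal enzyme acceptor and GR fused C-terminally to the enzyme donor fragment; ligand-driven nuclear translocation restores β-gal by complementation. Compounds titrated up to 46 uM final, 2 h at 37 °C; luminescence read.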
# [13] = biological target: Mitogen-activated protein kinase 10 (Mus musculus) (UniProt Q61831); test: JNK3 AlphaScreen Assay (AID 530; active = well fitted curve in either direction with a large enough effect, not every such curve was filed as active;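 note: kinase came from lysate of stimulated human HepG2 cells; signal reports phosphorylation of biotinylated GST-cJun 1-79 at Ser73 with 10 µM ATP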)
# Procedure, shortened: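 Phosphorylation of biotinylated GST-cJun(1-79) at Ser73 is measured by AlphaScreen proximity luminescence. Enzyme is JNK3 in HepG2 lysates activated with interleukin-1beta and tumor necrosis factor alpha; ATP is 10 uM final.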
# [14] = biological target: 3',5'-cyclic-AMP phosphodiesterase 4B (Homo sapiens) (UniProt Q07343); test: qHTS Assay for Inhibitors of PDE-IV (AID 607; active = well fitted activation curve with a large enough effect in the main read-out, with a control signal flat, not every such curve was filed as active)
# 3',5'-cyclic-AMP phosphodiesterase 4B (Homo sapiens), sequence (Q07343 whole entry, looked up): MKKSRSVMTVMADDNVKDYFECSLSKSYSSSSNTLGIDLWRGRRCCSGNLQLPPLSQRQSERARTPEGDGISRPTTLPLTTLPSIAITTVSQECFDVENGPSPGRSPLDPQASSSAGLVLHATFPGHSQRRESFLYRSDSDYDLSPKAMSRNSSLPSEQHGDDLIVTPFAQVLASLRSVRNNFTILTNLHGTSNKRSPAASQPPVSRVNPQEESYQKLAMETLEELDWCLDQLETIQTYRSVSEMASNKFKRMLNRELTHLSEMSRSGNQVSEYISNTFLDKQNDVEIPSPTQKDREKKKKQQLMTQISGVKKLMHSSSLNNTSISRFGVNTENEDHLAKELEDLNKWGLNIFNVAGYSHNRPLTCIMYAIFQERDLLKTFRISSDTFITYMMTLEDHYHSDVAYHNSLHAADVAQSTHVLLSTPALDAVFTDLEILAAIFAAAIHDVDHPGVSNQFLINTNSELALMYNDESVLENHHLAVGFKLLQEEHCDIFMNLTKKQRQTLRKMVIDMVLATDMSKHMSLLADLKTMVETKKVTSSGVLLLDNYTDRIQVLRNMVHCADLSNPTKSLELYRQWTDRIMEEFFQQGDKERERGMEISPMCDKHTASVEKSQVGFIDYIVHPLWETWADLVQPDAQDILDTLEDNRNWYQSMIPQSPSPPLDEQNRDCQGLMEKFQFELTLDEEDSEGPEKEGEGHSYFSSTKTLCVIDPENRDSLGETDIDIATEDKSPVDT
# Procedure, shortened: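 The readout is membrane depolarisation from a cAMP-sensing CNG channel, detected with a potential dye at ex 535/em 590. Cells were HEK293-derived (endogenous PDE-IV) at 1000 cells/well, titrated up to 22.9 uM final.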
# [15] = biological target: Cytochrome P450 3A4 (Homo sapiens) (UniProt P08684); test: qHTS Assay for Inhibitors and Substrates of Cytochrome P450 3A4 (AID 884); note: potency is the fitted concentration of half-maximal effect; nearly all actives have a fitted effect of over 50% in size
# Cytochrome P450 3A4 (Homo sapiens), sequence (P08684 whole entry, looked up): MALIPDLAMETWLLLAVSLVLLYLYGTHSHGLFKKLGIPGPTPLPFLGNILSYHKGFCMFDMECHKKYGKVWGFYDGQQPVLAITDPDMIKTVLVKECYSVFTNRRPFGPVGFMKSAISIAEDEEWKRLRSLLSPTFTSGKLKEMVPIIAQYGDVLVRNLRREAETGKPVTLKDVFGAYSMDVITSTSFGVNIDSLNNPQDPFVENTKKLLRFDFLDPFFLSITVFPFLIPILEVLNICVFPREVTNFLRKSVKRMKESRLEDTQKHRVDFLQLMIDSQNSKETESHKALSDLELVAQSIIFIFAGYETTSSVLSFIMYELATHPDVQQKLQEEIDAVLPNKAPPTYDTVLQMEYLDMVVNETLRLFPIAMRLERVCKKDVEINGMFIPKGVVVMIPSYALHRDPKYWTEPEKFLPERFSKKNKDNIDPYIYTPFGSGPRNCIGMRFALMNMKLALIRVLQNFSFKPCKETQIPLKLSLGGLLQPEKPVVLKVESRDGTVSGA
# Procedure, shortened: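 Luminescent readout of luciferin produced by CYP3A4 (20 nM) dealkylation of Luciferin-PPXE, 25 uM (its KM). NADPH-driven reaction ran 60 min at RT after 10 min compound preincubation; data scaled to 57 uM ketoconazole as 100% inhibition.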
# [16] = biological target: Cytochrome P450 3A4 (Homo sapiens) (UniProt P08684); test: qHTS Assay for Activators of Cytochrome P450 3A4 (AID 885); note: nearly all actives have a fitted effect of over 65% in size
# Procedure, shortened: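 Activators are scored by enhanced luminescence from CYP3A4 conversion of luciferin-PPXE (25uM, equal to KM) to luciferin, after 60 min at RT with an NADPH-regenerating system.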
# [17] = qHTS Assay for Identification of Small Molecule Agonists for Hypoxia Response Element Signaling Pathway (AID 914; active = well fitted activation curve with a large enough effect in the signal ratio, with a control signal flat, not every such curve was filed as active; the % refers to the signal ratio); conditions: ME-180 (cervical carcinoma) HRE-bla reporter, beta-lactamase ratio, CoCl2, 17 h; activation: stronger effect = higher value
# Procedure, shortened: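 Reporter activity (beta-lactamase, CCF4 460nm/530nm ratio) in HRE-bla ME-180 cells is recorded after 17 h compound exposure with EC50 CoCl2 at 37 degrees Celsius. AC50 values come from titration data.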
structure (smiles),measurement,setting,value
COc1ccc(CCNC(=S)N2CCN(S(=O)(=O)c3ccc(F)cc3)CC2)cc1,Potency,[1],inactive
same,Potency,[2],inactive
same,Potency,[3],inactive
O=C(C(=Cc1ccc(O)cc1)c1ccccc1)c1ccccc1,Potency,[1],inactive
same,Potency,[4],inactive
same,Potency,[3],inactive
COc1cc2c(cc1OC)C1(C)N(CC2)C(C(C)=O)=NN1c1ccc(Cl)cc1 (stereo not drawn),Potency,[1],inactive
same,activation,[4],"18% [at 17.1 µM, percent relative to cAMP agonist control]"
same,"activity change, negative = inhibition",[3],5.93% [at 30.8 µM]
same,Potency,[5],3.55 µM (active)
CN(C)c1ccc(-c2cc3ccccc3c(=O)o2)cc1,Potency,[1],inactive
same,Potency,[2],inactive
same,Potency,[3],inactive
COc1cccc(C(=O)c2sc3nc(-c4ccccc4)cc(C(F)(F)F)c3c2N)c1,Potency,[1],inactive
same,Potency,[4],inactive
same,Potency,[3],inactive
same,Potency,[5],56.2 µM (active)
C=Cc1ccc(CC2(C)C(=O)Nc3ccc(-c4cccnc4)cc32)cc1 (stereo not drawn),Potency,[1],inactive
same,Potency,[2],inactive
same,Potency,[3],inactive
COC(=O)c1cc2oc(C)cc2n1Cc1ccc(C)cc1,Potency,[1],inactive
same,Potency,[4],inactive
same,Potency,[3],inactive
same,Potency,[5],inactive
CCCN(CCC)c1ccc(/C=C/c2ccnc3ccccc23)cc1,Potency,[1],inactive
same,Potency,[2],inactive
COc1ccc(-c2csc3nc(C)nc(N4CCCCC4)c23)cc1OC,Potency,[1],inactive
same,Potency,[2],inactive
same,Potency,[3],inactive
CCSc1nnc(-c2sc3nnc(-c4ccccc4)c(-c4ccccc4)c3c2N)o1,Potency,[6],25.9 µM (active)
same,Potency,[1],inactive
same,Potency,[4],112 µM (active)
same,Potency,[3],inactive
Cc1cc(N(C)C)c(C)cc1/C=C/c1ccnc2ccccc12,Potency,[1],inactive
same,Potency,[2],inactive
CCCCNc1ccc2c3c(cccc13)C(=O)N(CCCC)C2=O,Potency,[6],4.11 µM (active)
same,Potency,[1],inactive
same,activation,[4],"-62.3% [at 17.1 µM, percent relative to cAMP agonist control]"
same,"activity change, negative = inhibition",[3],213% [at 30.8 µM]
same,Potency,[5],20 µM (active)
CC(=O)Nc1ccc(Nc2c3c4c(cccc4n(C)c2=O)C(=O)c2ccccc2-3)cc1,Potency,[1],inactive
same,Potency,[4],100 µM (active)
same,Potency,[3],inactive
Cc1ccc(/C=C/C(=O)c2ccc(N3CCOCC3)cc2)s1,Potency,[1],inactive
same,Potency,[4],100 µM (active)
same,Potency,[3],inactive
CN(C)c1ccc(/C=C/c2ccnc3c(Cl)cccc23)cc1,Potency,[1],inactive
same,Potency,[2],inactive
CC(C)N1CCc2c(sc(NC(=O)c3ccc(C(=O)c4ccccc4)cc3)c2C(N)=O)C1,Potency,[1],inactive
same,Potency,[2],inactive
same,Potency,[3],inactive
CC(=O)/C(=N\Nc1ccccc1)Sc1cccc2cccnc12,Potency,[1],inactive
same,Potency,[2],84.9 µM (active)
same,Potency,[3],inactive
CC(C)(C)c1ccc(-n2nc(C#N)c(Cl)cc2=O)cc1,Potency,[1],42.6 µM (active)
same,Potency,[2],0.338 µM (active)
same,Potency,[3],inactive
CC(=Nc1ccc(C)cc1C)c1sc2ccccc2c1O,Potency,[6],inactive
same,Potency,[1],inactive
same,Potency,[4],100 µM (active)
same,Potency,[3],inactive
N#CC(C#N)=C1C=C2C=C(N3CCCCCC3)CCC2CC1 (stereo not drawn),Potency,[1],inactive
same,Potency,[2],inactive
CCSC1=NSC2=NC(=O)/C(=C\c3coc4ccccc4c3=O)C(=N)N12,Potency,[1],inactive
same,Potency,[2],inactive
same,"activity change, negative = inhibition",[3],72.5% [at 30.8 µM]
O=C1N(Cc2ccccc2)c2ccc(Cl)cc2C12OCCO2,Potency,[1],inactive
same,activation,[4],"2.15% [at 17.1 µM, percent relative to cAMP agonist control]"
same,"activity change, negative = inhibition",[3],-8.76% [at 30.8 µM]
same,activation,[5],35.6% [at 30.8 µM]
CCN(CC)c1ccc2cc(C(=O)NNC(=O)c3ccc(S(=O)(=O)N4CCCCC4)cc3)c(=O)oc2c1,Potency,[1],inactive
same,Potency,[4],112 µM (active)
same,Potency,[3],inactive
same,Potency,[5],inactive
COc1ccc(NC(=O)c2csc3c2CCCCC3)c(OC)c1,Potency,[1],inactive
same,Potency,[4],inactive
same,Potency,[3],inactive
same,Potency,[5],inactive
COc1ccc2c(c1)CCC1C2=NN(/C(C)=C/C(C)=O)C1c1cccc(F)c1 (stereo not drawn),Potency,[1],inactive
same,Potency,[2],84.9 µM (active)
same,Potency,[3],inactive
O=C1/C(=C\c2cc(Cl)c(O)c(Cl)c2)SC(=S)N1Cc1ccccc1,Potency,[1],inactive
same,Potency,[2],inactive
same,Potency,[3],inactive
O=C1CSC(c2ccc(Cl)c(Cl)c2)N1c1nccs1 (stereo not drawn),Potency,[1],inactive
same,Potency,[4],inactive
same,Potency,[3],inactive
O=C(NCc1cccc(F)c1)c1cccc2c1C(=O)c1ccc(N3CCOCC3)cc1S2(=O)=O,Potency,[1],inactive
same,Potency,[2],inactive
same,Potency,[3],inactive
O=S1(=O)C=C(Oc2ccc3ccccc3c2)c2ccccc21,Potency,[1],inactive
same,activation,[4],"-2.76% [at 17.1 µM, percent relative to cAMP agonist control]"
same,"activity change, negative = inhibition",[3],21.2% [at 30.8 µM]
O=C(C1=NN(c2ccccc2)C2C(=O)N(c3ccccc3)C(=O)C12)c1ccccc1 (stereo not drawn),Potency,[6],inactive
same,Potency,[1],inactive
same,activation,[4],"11% [at 17.1 µM, percent relative to cAMP agonist control]"
same,Potency,[5],15.8 µM (active)
COc1ccc(C(C#N)=Cc2ccccc2OC)cc1,Potency,[1],inactive
same,activation,[4],"-1.43% [at 17.1 µM, percent relative to cAMP agonist control]"
same,"activity change, negative = inhibition",[3],-8.61% [at 30.8 µM]
COc1ccc(Oc2ncc3nc(C)c(=O)n(Cc4cccs4)c3n2)cc1,Potency,[7],> 11.4 µM
same,"activity change, negative = inhibition",[8],4.45%
same,Potency,[9],10 µM (active)
same,"activity change, negative = inhibition",[10],-5.89%
same,outcome,[11],inactive
same,Potency,[12],> 46 µM
same,Potency,[13],inactive
same,Potency,[14],inactive
same,Potency,[15],3.16 µM (active)
same,outcome,[16],inactive
same,activation,[17],-21.2%
same,Potency,[1],inactive
same,Potency,[4],inactive
